NPC1 promoter act – qHTS Assay for NPC1 Promoter Activators. Huh7 NPC1 promoter luciferase reporter, 24 h. Potency, µM (top dose mostly 9.22 µM), inactives show at the top dose activation, usual class: activators. 320,000 compounds, 2.4% hits. AID 485313, 2010; further: % of control where 0% means no effect; nearly all actives have a fitted effect of over 60% in size
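Compounds in DMSO were transferred onto Huh7 NPC1-luciferase reporter cells pre-incubated 2 h; after 24 h at 37 °C, Amplite reagent was dispensed and luminescence recorded 10 min later.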
SMN2 splice enh – qHTS Assay for Enhancers of SMN2 Splice Variant Expression; HEK293 SMN2-luciferase splicing reporter, luminescence, 30-36 h; Potency, µM (highest dose often 46.1 µM), for the others: at the highest dose activity change, positive = activation, most hits filed as activators; 210,000 compounds, 2.8% hits; further: % of control where 0% means no effect; nearly all actives have a fitted effect of over 55% in size
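qHTS luciferase splicing reporter: luminescence rises when SMN2 exon 7 is included in transfected HEK293 cells. Compound exposure lasted 30-36 h at 37C, with 4.5 mM final sodium butyrate as control, followed by a ONE-Glo read.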
ELG1 DNA repair – qHTS screen for small molecules that inhibit ELG1-dependent DNA repair in human embryonic kidney (HEK293T) cells expressing luciferase-tagged ELG1. HEK293T ELG1-luciferase reporter, luminescence, 16 h; DNA damage induced by 5-fluorouridine. Potency, µM (series often up to 46.1 µM), without a hit: top-dose activity change, negative = inhibition, usual class: inhibitors. 330,000 compounds, 2.3% hits. AID 504467, 2011; further: on the % scale 0 is the no-effect control and ±100 the full control effect; nearly all actives have a fitted effect of over 55% in size
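Overnight (16 hr) co-exposure of 2,000 cells/well to 5-fluorouridine and compound at 37 °C preceded detection. Luciferase was quantified via ONE-Glo luminescence; loss of signal denotes inhibition.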
ELG1 genotox – qHTS screen for small molecules that induce genotoxicity in human embryonic kidney (HEK293T) cells expressing luciferase-tagged ELG1. HEK293T ELG1-luciferase reporter, luminescence, 16 h. Potency, µM (titrated, usually from 46 µM), inactives show at the highest dose activity change, positive = activation, usual class: activators. 330,000 compounds, 1.3% hits. AID 504466, 2011; further: % of control where 0% means no effect; nearly all actives have a fitted effect of over 60% in size
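Quantitative HTS format in 1536-well plates. HEK293T ELG1-luciferase reporter cells receive test compound and are incubated 16 hr at 37 °C, 5% CO2; ONE-Glo added, 30 min room temperature, then luminescence read.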
FLuc modulator – qHTS profiling assay for firefly luciferase inhibitor/activator using purifed enzyme and Km concentrations of substrates (counterscreen for miR-21 project) | Potency, µM (titrated, usually from 57.5 µM), for the others: top-dose activity change, negative = inhibition, most hits filed as inhibitors | purified FLuc, Km substrates, luminescence inhibition | 360,000 compounds, 6.9% hits | Luciferin 4-monooxygenase (Photinus pyralis), P08659;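 further: plate controls were vehicle for no effect and reference inhibitor for full effect; nearly all actives have a fitted effect of over 55% in size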
Target sequence (P08659 whole entry, looked up): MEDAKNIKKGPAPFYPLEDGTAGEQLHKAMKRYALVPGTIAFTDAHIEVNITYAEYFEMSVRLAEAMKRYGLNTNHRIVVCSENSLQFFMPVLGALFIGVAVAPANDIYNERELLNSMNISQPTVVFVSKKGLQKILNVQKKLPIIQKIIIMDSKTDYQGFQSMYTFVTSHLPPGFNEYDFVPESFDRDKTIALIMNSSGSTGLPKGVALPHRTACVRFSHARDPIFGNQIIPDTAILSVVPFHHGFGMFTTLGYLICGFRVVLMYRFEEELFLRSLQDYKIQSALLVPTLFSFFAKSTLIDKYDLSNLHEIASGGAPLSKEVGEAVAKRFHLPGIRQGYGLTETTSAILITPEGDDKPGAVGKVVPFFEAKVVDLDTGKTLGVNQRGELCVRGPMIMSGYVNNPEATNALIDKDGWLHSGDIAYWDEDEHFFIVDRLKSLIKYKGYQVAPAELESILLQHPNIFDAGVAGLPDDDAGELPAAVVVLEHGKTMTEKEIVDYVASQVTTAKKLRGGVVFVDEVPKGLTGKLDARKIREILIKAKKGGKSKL
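Purified P. pyralis luciferase, 10 nM final, with Km-level 10 uM D-luciferin and 10 uM ATP in 50 mM Tris acetate pH 7.5, 10 mM Mg acetate, 0.01% Tween-20, 0.05% BSA; 6-point qHTS titration about 60 µM downward; luminescence read.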
Rab9 promoter act – qHTS Assay for Rab9 Promoter Activators; Huh7 Rab9 promoter-luciferase reporter, luminescence, 24 h; Potency, µM (doses to about 9.22 µM), without a hit: at the highest dose activation, negative = inhibition, actives largely listed as activators; 320,000 compounds, 2.8% hits; AID 485297, 2010; further: % of control where 0% means no effect; nearly all actives have a fitted effect of over 60% in size
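Steps: seed 1500 Huh7 Rab9-luc cells per well, rest 2 h at 37 °C; add compound in DMSO; incubate 24 h; add luciferase reagent, 10 min ambient; read luminescence.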
Active calls of the source: *; ? = inconclusive; / = not tested or not shown; [ ] = remark or other dose. The list is not random: actives were taken first. Their share in the collection is about 9.2%. The call rests on the fitted dose curve; in most records, active means well fitted curve in the direction sought with a large enough effect; inconclusive means small, poorly fitted or top-dose-only effect, or another doubt; inactive means no such curve, though single readings can be large; an effect the other way counts as inactive or inconclusive. Potency means the concentration at half of the fitted maximal effect.

SMILES	NPC1 promoter act	SMN2 splice enh	ELG1 DNA repair	ELG1 genotox	FLuc modulator	Rab9 promoter act
Cn1c(=O)n(/N=C/c2ccccc2)c2ccccc21	27%	?	?	2%	15µM*	17%
Cc1nc2cc(C(=O)O)ccc2s1	1.4µM*	11µM*	?	?	17µM*	2.8µM*
O=C(c1ccco1)N1CCN(c2ncnc3c(-c4ccccc4)nsc23)CC1	3.2µM*	11%	?	-2%	11µM*	2.8µM*
CNC(=O)c1ccc(Nc2nnc(-c3ccc(C)c(S(=O)(=O)NC(C)(C)C)c3)c3ccccc23)cc1	/	5%	/	/	-5%	/
CCc1sc(C(=O)Nc2ccc3nc(C)sc3c2)cc1C	/	/	?	13%	/	/
O=C(/C=C/c1ccc(OC(F)F)cc1)Nc1cccc(S(=O)(=O)NC2=NCCCCC2)c1	2%	/	?	-14%	1.3µM*	10%
Cc1ccc2nc(/C(C#N)=C\c3cc(O)ccc3[N+](=O)[O-])[nH]c2c1	-1%	3%	12%	1%	19µM*	0%
O=C1c2ccccc2S(=O)(=O)N1Cc1nc2ccccc2s1	?	-69%	?	16%	19µM*	-11%
Cc1ccccc1S(=O)(=O)NC(=NCc1ccc(F)cc1)c1ccccc1	/	/	0%	-2%	/	/
CCOC(=O)c1c(NC(=O)CSc2nc3cccnc3n2C)sc(C(C)=O)c1C	-7%	-23%	?	0%	0%	0%
COc1ccccc1NC(=O)c1sc2nc(-c3cc4cc(Cl)ccc4oc3=O)[nH]c(=O)c2c1C	/	/	/	/	-4%	/
O=C(Nc1ccc(Cl)cc1)c1ccc2nsnc2c1	2.5µM*	11µM*	?	16%	?	4µM*
Cc1ccc(Cl)cc1-n1ncc2c(N3CCCCCC3)ncnc21	/	/	/	/	-13%	/
COc1ccc(N(CC(=O)NCc2ccco2)C(=O)CNS(=O)(=O)c2ccc(Cl)cc2)cc1	-4%	/	0%	-1%	1%	-3%
Cc1ccc(C)c(NC(=O)c2cc(-c3cccnc3)nc3ccccc23)c1	-6%	-18%	?	-9%	0%	1%
Cn1nc(-c2ccccc2)nc1-c1ccccc1	?	/	?	12%	21µM*	?
CCC(C)c1ccc(NC(=O)C2=CC=CN3CCS(=O)(=O)N=C23)cc1 (stereo not given)	19%	/	?	?	2.1µM*	?
COC(=O)c1cc(NC(=O)c2cc(-c3ccc(OC)cc3)oc2C(F)(F)F)ccc1N1CCOCC1	-1%	/	23µM*	-11%	?	-5%
Cc1ccccc1CSc1nc(-c2cccc(F)c2)nc2c1Cc1c(CO)cnc(C)c1O2	/	/	/	/	-1%	/
CCOc1ccc(NC(=O)c2ccc(CC)s2)c([N+](=O)[O-])c1	?	/	?	?	-5%	2.2µM*
COc1ccc(-c2cc(C(=O)N3CCN(c4ccccc4O)CC3)c3ccccc3n2)cc1	3.2µM*	/	20%	0%	0.67µM*	2µM*
COc1ccc(NC(=O)Cn2c(=O)n(Cc3nc(-c4ccccc4)no3)c(=O)c3cc4c(cc32)OCO4)cc1Cl	/	/	/	/	-2%	/
COc1ccc(CNC(=O)C(c2cccs2)N(Cc2ccco2)C(=O)Cc2cccs2)cc1 (stereo not given)	-1%	-16%	15µM*	-11%	-4%	-1%
Cc1ccc(C)c(CN2C(=O)c3ccccc3S(=O)(=O)c3ccc(C(=O)Nc4ccccc4C(F)(F)F)cc32)c1	/	7%	/	/	-4%	/

Screens as filed in PubChem.
